Bioassay records as filed in PubChem.
Rows were chosen to be rich in hits. Some 5.7% of all compounds tested hit in one or more screens of this group.
ssDAF12 agonist = S. stercoralis DAF-12 nuclear receptor activators, primary screen, cell-based, luminescence, HEK293, GRIP1 co-expression, lit1-tk-luc; Nuclear hormone receptor DAF-12 (Strongyloides stercoralis); HEK293 ssDAF-12/GRIP1 lit1-tk-luc reporter; % of 3 µM dafachronic acid response; activation, % at 6.8 µM; actives 1% (n = 370,000); AID 652126, 2013;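 active = activation above the mean over all tested compounds plus 3 SD, cut at about 0.9% in these data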;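 note: 0% = DMSO-only wells and 100% = 3 µM delta7-dafachronic acid wells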
hgDAF-12 ag = H. glycines DAF-12 receptor agonists, primary screen, cell-based, luminescence, HEK293, GAL4 fusion, UAS-luciferase. Nuclear hormone receptor DAF-12 (Heterodera glycines), GAL4 fusion. AID 687014, 2013. actives 1.8% (n = 370,000). HEK293 GAL4-hgDAF12 UAS-luciferase reporter, agonist luminescence; normalized to butyrate control. activation, % at 6.8 µM;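 active = activation above a cutoff set at the mean of all screened compounds plus 3 SD, cut at about 10% in these data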;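 note: 0% = DMSO wells and 100% = sodium butyrate wells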
hcDAF12 agonist = H. contortus DAF-12 nuclear receptor activators, primary screen, cell-based, luminescence, HEK293, lit1-tk-luc reporter; actives 1.4% (n = 370,000); HEK293 hcDAF-12 lit1-tk-luc reporter; 0% DMSO, 100% Δ7-dafachronic acid; AID 652067, 2013; activation, % at 6.8 µM;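 active = activation above the mean of all tested compounds plus 3 SD, cut at about 5.5% in these data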;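 note: 100% = response to 3 µM Δ7-dafachronic acid high control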
DAX1 inh-1 = DAX1 (NR0B1) inhibitors, primary screen, cell-based, HEK293, Gal4-DAX1, luciferase luminescence. actives 0.99% (n = 340,000). AID 504766, 2011. inhibition, % at 6.75 µM. HEK293 Gal4-DAX1 luciferase reporter. Nuclear receptor subfamily 0 group B member 1 (Homo sapiens), P51843;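 active = inhibition above the mean over all tested compounds plus 3 SD, cut at about 4.2% in these data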;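 note: 0% = DAX1-transfected cells with DMSO and 100% = empty-vector control cells with DMSO; inhibition shows as a rise in luminescence from relieved DAX1 repression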
AHR activator = AHR activators, primary screen, cell-based, luminescence, luciferase reporter, human. Aryl hydrocarbon receptor (Homo sapiens), P35869. AHR-responsive luciferase reporter cells. activation, % at 5 µM. actives 2.5% (n = 320,000). AID 2796, 2010; in the data active = activation above about 47%;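 note: 0% = vehicle wells and 100% = reference agonist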
Target sequence (P35869 whole entry, looked up): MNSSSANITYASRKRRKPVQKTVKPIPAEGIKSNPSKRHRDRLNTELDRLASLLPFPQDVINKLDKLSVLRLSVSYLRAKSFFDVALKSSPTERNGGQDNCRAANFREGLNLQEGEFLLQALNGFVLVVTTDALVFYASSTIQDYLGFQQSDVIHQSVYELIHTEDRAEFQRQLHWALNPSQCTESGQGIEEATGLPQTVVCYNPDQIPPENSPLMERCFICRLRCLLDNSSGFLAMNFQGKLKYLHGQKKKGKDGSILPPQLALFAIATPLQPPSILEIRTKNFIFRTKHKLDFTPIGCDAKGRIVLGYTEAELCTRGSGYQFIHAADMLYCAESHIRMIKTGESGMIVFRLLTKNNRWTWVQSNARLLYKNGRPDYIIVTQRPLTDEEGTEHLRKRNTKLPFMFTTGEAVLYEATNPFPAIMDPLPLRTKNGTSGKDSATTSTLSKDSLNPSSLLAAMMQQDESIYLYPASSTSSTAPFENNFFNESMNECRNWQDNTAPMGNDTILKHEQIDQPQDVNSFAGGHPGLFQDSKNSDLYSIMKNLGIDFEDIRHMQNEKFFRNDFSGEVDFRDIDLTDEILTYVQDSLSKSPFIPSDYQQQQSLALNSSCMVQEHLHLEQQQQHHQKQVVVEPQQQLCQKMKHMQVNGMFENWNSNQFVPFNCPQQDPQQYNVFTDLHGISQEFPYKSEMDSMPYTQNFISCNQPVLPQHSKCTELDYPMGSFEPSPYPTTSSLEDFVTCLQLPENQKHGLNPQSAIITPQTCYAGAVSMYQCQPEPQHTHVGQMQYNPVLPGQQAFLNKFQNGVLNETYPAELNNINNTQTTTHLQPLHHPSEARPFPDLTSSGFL
DAX1 inh-2 = DAX1 (NR0B1) inhibitors on StAR promoter, primary screen, cell-based, luminescence, SF-1 (NR5A1), full-length DAX-1; HEK293T StAR-luciferase reporter, SF-1/DAX-1 repression relief; inhibition, % at 6.8 µM; actives 1.1% (n = 370,000); AID 652010, 2013;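 active = inhibition above the mean over all tested compounds plus 3 SD, cut at about 3.6% in these data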;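 note: 0% = DAX-1 cells with DMSO and 100% = cells lacking DAX-1 with DMSO; higher inhibition means more luminescence from relief of DAX-1 repression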
Active calls of the source: *; / = not tested or not shown.

SMILES	ssDAF12 agonist	hgDAF-12 ag	hcDAF12 agonist	DAX1 inh-1	AHR activator	DAX1 inh-2
C[C@H](CO)N1C[C@H](C)[C@@H](CN(C)C(=O)Cc2ccccc2)OCc2cn(nn2)CCCC1=O	-1	-2	1	/	/	0
COC(=O)c1c(-c2cccnc2)csc1NC(=O)c1cc(C)on1	0	7	6.5*	1	68*	4.5*
CSc1ccc(-c2sc(Nc3cccc4ccccc34)n[n+]2-c2ccccc2)cc1	0	1	4	2	41	1
Nc1[nH]c(C(=O)c2ccccc2)c(-c2cccc3ccccc23)c1C(=O)c1cccs1	0	3	4	/	/	1
COc1ccc(CCNC(=O)NC23CC4CC(CC(C4)C2)C3)cc1	-1	4	3	1	2	0
Fc1ccc(/C=C\c2nccc3c2[nH]c2ccccc23)cc1	0	9	5.6*	-1	35	1
Cc1cc2ccccn2c1C(=O)c1ccc(Cl)cc1	-1	2	-2	-1	-10	-1
Cc1ncoc1C(=O)Nc1ncc([N+](=O)[O-])s1	-1	12*	3	0	11	3
CCc1nnc(NC(=O)c2ccc3c(=O)n4c(nc3c2)CCC4)s1	-1	4	1	4.2*	/	4.4*
COc1cc(C(=O)Nc2nc3ccccc3[nH]2)cc(OC)c1OC	-2	5	0	-1	7	1
Nc1ccc2nn(-c3cccc4ccccc34)nc2c1	-1	-4	-1	0	48*	-1
Cc1sc2nc(CSCC(=O)Nc3c(F)cccc3F)[nH]c(=O)c2c1C	-1	3	0	2	7	1
O=C(NCC1CCCO1)c1cc2nc(-c3ccco3)cc(C(F)(F)Cl)n2n1 (configuration not stated)	-1	1	-1	-1	4	0
NC(=O)CSc1nc2c(sc3ccccc32)c(=O)n1CCCC(=O)NCC1CCCO1 (configuration not stated)	-1	1	-1	3	3	0
Cc1ccc(NC(=O)CCN2C(=O)c3cccc4cccc(c34)C2=O)cc1	-1	-1	4	3	47	0
COc1cccc(C(N)c2nc(-c3cc(F)cc(F)c3)cs2)c1 (configuration not stated)	-1	1	-1	/	/	2
S=C(Nc1ccccc1)N1CCN(C/C=C/c2ccccc2)CC1	-2	-4	-1	-1	2	3.6*
COc1ccc(-c2cn3cc(C(=O)NN)ccc3n2)cc1	-1	12*	1	-1	55*	2
Cn1c(N)c(C(=O)COC(=O)CSc2ccccc2)c(=O)n(C)c1=O	-1	1	-2	8.5*	-1	0
CC(C)(C)NNC(=S)Nc1cccc(C(F)(F)F)c1	-2	2	0	2	-1	0
COc1ccc([N+](=O)[O-])cc1Nc1ncnc2ccccc12	-1	-4	-2	-1	28	0
CCc1ccc2c(c1)/C(=C/C(=O)c1cccs1)C(=O)N2	-1	-2	0	-1	19	-1
OCCNc1nc(Nc2ccccc2)nc(Nc2ccccc2)n1	-1	-3	0	2	48*	0
CCN(C(=O)CSc1nncn1-c1ccccc1)C1CCS(=O)(=O)C1 (configuration not stated)	1	0	3	0	0	-1
Cc1c(=O)n(OCc2ccc(Cl)cc2)c2ccccc2[n+]1[O-]	-1	3	2	0	59*	0
Cc1ccc(C(=O)Nc2cc(Cl)ccc2OC(=O)c2ccc(C)cc2)cc1	0	8	5	/	53*	2
